± gives the standard deviation.

The assay relates to Streptococcus suis P1/7. As to the kind of experiment: percent growth relative to DMSO control; higher = less growth inhibition. Particulars: 10 µM; incubation time 18 h. The method, then: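 CLSI broth microdilution: 5x10^4 CFU of Streptococcus suis (strain P1/7 or HE06) incubated with 10 µM Pathogen Box compound in cation-adjusted Mueller Hinton broth, 37 °C, 5% CO2, 18 h. Growth read as OD600 and expressed as percent of the DMSO-treated control (100%); mean ± SD of three independent experiments.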
With `CC(C)(C)C(O)C(Oc1ccc(-c2ccccc2)cc1)n1cncn1` (centres undefined), the percent growth was 86.6 ± 29%. As for `Cc1cc(C2=NOC(c3cc(Cl)c(F)c(Cl)c3)(C(F)(F)F)C2)ccc1C(=O)NCc1ccc2c(c1)C(C)(C)OB2O` (centres undefined), the figure is 61.5 ± 40%; as for `CO/C=C(/C(=O)OC)c1ccccc1Oc1cc(Oc2ccccc2C#N)ncn1`, 80.8 ± 20%; as for `CO/N=C(\C(=O)OC)c1ccccc1CO/N=C(\C)c1cccc(C(F)(F)F)c1`, 82 ± 16%. Under `Cc1nn(Cc2ccccc2)c(Cl)c1C(=O)NC1CCCCCC1` stands 93.1 ± 26%; under `Cc1cccc(C(=O)Nc2ccnc(N(C)C3CCN(CC(C)C)CC3)c2)c1`, 67.9 ± 22%; under `Nc1c2c(nc3sc4c(c13)CCCC4)CCCC2`, 97.3 ± 30%. Turning to `CO[C@@H]1CN(c2ccc(C#CC3(O)CN4CCC3CC4)c(Cc3ccccc3)n2)C[C@H]1O` (some centres undefined), the percent growth amounted to 124 ± 50%. Under `O=C1O[C@@H](COc2ccon2)CN1c1cc(F)c(C2=CCN(Cc3ccccc3)CC2)c(F)c1` stands -0.108 ± 0.19%; under `CC1COC(Cn2cncn2)(c2ccc(Oc3ccc(Cl)cc3)cc2Cl)O1` (centres undefined), 82.9 ± 29%. As for `Cc1nn(C)c(C)c1NS(=O)(=O)c1c(Cl)cc(-c2ccnc(N3CCNCC3)c2)cc1Cl`, the figure is 76.6 ± 7.2%. Under `CC1(C)OB(O)c2ccc(C3=NOC(c4cc(Cl)c(F)c(Cl)c4)(C(F)(F)F)C3)cc21` (centres undefined) stands 0.819 ± 0.82%; under `CCc1nn(C)c(C(=O)NCc2ccc(Oc3ccc(C)cc3)cc2)c1Cl`, 91.4 ± 28%; under `O=C1O[C@@H](CO)CN1c1cc(F)c(C2=CCN(Cc3ccccc3)CC2)c(F)c1`, 13.5 ± 23%.

The values are drawn from the supplement of paper PMC7866885, “A novel bicyclic 2,4-diaminopyrimidine inhibitor of Streptococcus suis dihydrofolate reductase” (PeerJ, 2021).
